Reference: the supplement of paper PMC3334620
In all, about 33,000 sequences were measured (“E-score (-0.5 to 0.5)”: median about -0.016, highest 2% from about 0.32 on). This excerpt belongs to a sample that is enriched for the highest values.

The sequences below were run against T1, Stp1 (UniProt B3LFK1) (assay: PBM E-score (8-mer binding enrichment) (E-score (-0.5 to 0.5)); higher = stronger / more preferred TF binding). Conditions: protein concentration: 200 nM; construct: GST-full length.
T1 sequence: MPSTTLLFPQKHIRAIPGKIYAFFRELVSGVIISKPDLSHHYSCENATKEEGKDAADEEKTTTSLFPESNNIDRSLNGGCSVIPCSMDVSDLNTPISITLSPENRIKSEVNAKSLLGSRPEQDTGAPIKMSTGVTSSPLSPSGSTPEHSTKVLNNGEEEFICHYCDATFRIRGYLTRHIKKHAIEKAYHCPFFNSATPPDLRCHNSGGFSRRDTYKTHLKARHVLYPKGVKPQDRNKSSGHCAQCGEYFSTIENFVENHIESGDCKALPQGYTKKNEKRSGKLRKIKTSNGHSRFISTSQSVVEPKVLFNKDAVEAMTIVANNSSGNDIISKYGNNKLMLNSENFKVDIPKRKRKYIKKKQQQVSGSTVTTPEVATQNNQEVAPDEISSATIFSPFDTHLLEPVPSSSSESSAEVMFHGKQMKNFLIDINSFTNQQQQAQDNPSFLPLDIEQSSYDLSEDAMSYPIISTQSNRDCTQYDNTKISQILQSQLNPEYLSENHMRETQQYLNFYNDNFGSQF
Procedure, shortened: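 Universal all-10-mer Agilent arrays, fresh or stripped once, were converted to double-stranded form by primer extension. GST-tagged yeast transcription factors from PURExpress in vitro transcription/translation, full-length or DNA-binding domain only, were applied at about 100-200 nM and detected with fluorescent anti-GST. After masliner normalisation, the Universal PBM Analysis Suite scored each ungapped eight-base word together with its reverse complement by E-score.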

Sequence | PBM E-score
TACCCTAA | -0.0225
AGGCGCAA | 0.279
CACAAGCA | -0.0847
CGTGCCTC | 0.398
CAGGTTGA | -0.216
AGGCTTCA | -0.0829
GGGCTGAC | -0.134
GGACTCTA | -0.344
CAACGCCG | 0.391
GGGCCTCA | -0.0568
GCAGCGGA | -0.0607
AAGCCTCA | -0.0215
CAGGGCAG | -0.114
CTCATCTC | 0.0521
CGGCTTAC | 0.104
AAAGCGGA | 0.0227
AAAGTCTG | -0.115
ATGCAGGA | -0.258
CGCCCCGC | 0.221
CCGTGCGA | 0.415
GCAACGGC | 0.411
ACGAGGTA | -0.0774

Sequence | PBM E-score
GAGATAGC | -0.111
CGGCGCAC | 0.409
CCAGCGGC | 0.256
AACAACCA | 0.0647
CAAAGGCG | 0.129
ACGGCCGA | 0.191
ACGAGCCG | 0.336
AGCGCCGG | 0.174
ATCACTAA | 0.0331
GACGCGAC | -0.0598
ATGGTAAA | 0.0118
ATCCGTGA | 0.00902
TACTGTAA | 0.021
AAAACGGC | 0.403
ATGCTGAC | -0.0531
AAGCTCAT | -0.206
AGCCTCGC | 0.0691
CTATGGTA | -0.0844
CGCGCCAA | 0.132
CAAACGGG | 0.175
ATGCCGCC | 0.386
CCTCCAGC | -0.217

Sequence | PBM E-score
ACGGGGAT | -0.0326
CGCGTGCA | 0.0968
GCGCCCCC | -0.129
GCCTTGCA | 0.33
ACCAGGGT | -0.398
GCAAGGCA | 0.38
AGCGGCAA | 0.321
CGGGCACA | -0.106
AACCGTGG | -0.00732
ACCATCAA | -0.149
CAAGATCG | -0.123
AAGTGCCG | 0.453
GCCTACAC | -0.0439
TGCACTAA | 0.109
AAAAACGA | 0.128
CGAGGGAC | -0.245
AAGGCGAG | -0.158
CCTGCACC | -0.271
ACAATCAT | -0.00872
CTCGAAAC | 0.113
AGGCATCC | -0.0829
ACCGTACC | -0.0289

Sequence | PBM E-score
CATAAGGC | 0.344
ATCGCCGC | 0.45
CAAGATCA | 0.101
AGGCAGAG | -0.00743
CAGATTTA | 0.198
ACAGCTCT | -0.306
CGACGCCC | 0.0245
GCCTCTAA | 0.0553
GCGGCCCC | 0.176
ATGCGCCG | 0.413
CGGCACTA | 0.446
CCATACGG | 0.395
ATACGGGA | 0.125
GCCCTACA | 0.0881
GAAACGCC | 0.289
ATGCGGTC | 0.0837
ACGGGTTG | -0.0319
ACAAGTGC | -0.127
AAACGCCC | 0.231
CGCCTTAA | 0.211
CGCCTCAG | 0.289
CGCCGTAC | 0.487

Sequence | PBM E-score
GGGCGAAC | 0.0424
AAACTGGT | -0.0925
ACGGCTGG | 0.139
TAACCACA | -0.022
AACCGCCG | 0.324
AAACGGTC | 0.0651
CCCGCACG | 0.222
CTCGACGA | -0.13
CGATCAGA | -0.053
GGCACGAC | 0.208
AGAGTATG | -0.303
ACGGCACA | 0.479
CGGCAAAG | 0.264
AAGAACGC | 0.185
ACCGACGA | -0.0695
GCCGTTTA | 0.443
CGATAAAC | 0.0166
AGGCACTC | 0.139
GAAGCGCC | 0.337
AAAACGCG | 0.251
CGGCGACA | 0.369
AGAGAGCA | -0.213
